Most compounds without a hit are left out; they make up all but 8% or so of the library.
MARV entry inh = inhibitors of Marburg virus binding or cell entry | Marburg virus pseudotyped entry inhibition, cell reporter | Potency, µM (highest dose often 37.8 µM), without a hit: at the top dose activity change, negative = inhibition, most hits filed as inhibitors | actives 1.8% (n = 300,000); calls by dose curve; tested in HEK293 cells; note: potency is the fitted concentration of half-maximal effect; % is set by controls: 0 for no effect and ±100 for the full control effect
HCMV antiviral = inhibitors of human cytomegalovirus | HFF cells, HCMV-luciferase reporter, 72 h; stronger effect = lower value | activity change, negative = inhibition, % at 57.5 µM | actives 4.5% (n = 410,000) | AID 1259415; in the data active = activity change below about -60%; inconclusive = no clear call, values can overlap the other calls; inactive = above about -39%; note: % is set by controls: 0 for no effect and ±100 for the full control effect
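Human foreskin fibroblasts infected with luciferase-reporter HCMV at MOI 1 PFU/cell, compounds at two doses. Luciferase measured 72 h post infection; normalized to buffer-only basal and Salinomycin (10uM) controls.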
FMDV inh = antivirals against foot and mouth disease virus; Potency, µM (highest dose often 57.9 µM), inactives show at the top dose activity change, negative = inhibition, most hits filed as inhibitors; FMDV antiviral cell-based qHTS; actives 1.2% (n = 410,000); calls by dose curve; tested in HEK293T cells; note: read-out not given here; potency is the fitted concentration of half-maximal effect; % is set by controls: 0 for no effect and ±100 for the full control effect; nearly all actives have a fitted effect of over 45% in size
HCV inhibitor = blocks hepatitis C virus; Potency, µM (top dose mostly 41.8 µM), for inactives: top-dose activity change, negative = inhibition, most hits filed as inhibitors; actives 3.4% (n = 340,000); Huh7.5.1 HCVcc-Cre infection, luciferase reporter, 44 h; active = well fitted inhibition curve with a large enough effect; inconclusive = small, poorly fitted or top-dose-only effect, or another doubt; inactive = no such curve, though single readings can be large or run the other way; note: potency is the fitted concentration of half-maximal effect; % is set by controls: 0 for no effect and ±100 for the full control effect
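After 44 h co-culture of compound, cells and HCVcc-Cre (~0.5 moi), substrate is added for 15 min at room temperature and luciferase measured over 15 sec. Cells were seeded at 1,000/well and pre-cultured 4 h.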
Lassa entry inh = blocks Lassa virus binding to or entry into cells | AID 540256 | actives 1.2% (n = 300,000) | Potency, µM (series often up to 37.9 µM), for the others: at the top dose activity change, negative = inhibition, hits mostly inhibitors | Lassa virus pseudotype entry inhibition, cell reporter; calls by dose curve; tested in HEK293 cells; note: potency is the fitted concentration of half-maximal effect; % is set by controls: 0 for no effect and ±100 for the full control effect; nearly all actives have a fitted effect of over 50% in size
SARS PLP yeast = blocks SARS-CoV papain-like protease in a yeast assay; S. cerevisiae expressing SARS-CoV PLpro, growth rescue; Potency, µM (top dose mostly 32.9 µM), without a hit: at the top dose activity, positive = growth rescue, hits mostly activators; actives 0.19% (n = 330,000); AID 485353; calls by dose curve; note: potency is the fitted concentration of half-maximal effect; 0% is about no effect; nearly all actives have a fitted effect of over 55% in size
Starred values were filed as active, the others as inactive; ? = inconclusive; · = no result given; [ ] = remark or other dose.

SMILES | MARV entry inh | HCMV antiviral | FMDV inh | HCV inhibitor | Lassa entry inh | SARS PLP yeast
CCOc1ccc(NCc2cccn2-c2nnc(N3CCC(C(=O)NCCc4ccc(OCC)c(OCC)c4)CC3)s2)cc1 | ? | -80.1* | ? | · | · | ·
CNc1ccccc1C(C)(C)c1cc(-c2ccco2)n[nH]1 | 4.1% | 2.9 | · | -16.2% | 0.0% | -3.7%
COc1cc(CN2CCCC(C(=O)c3ccccc3SC)C2)cc(OC)c1 (stereo not drawn) | · | -15.8 | -16.3% | 11.2µM* | · | 0.7%
Cc1ccc(C)c(NS(=O)(=O)c2ccc(-c3cnc(C4CC4)o3)cc2)c1 | · | -82.1* | -15.7% | ? | · | -10.9%
Cc1scc(C(=O)NNC(=S)NC(C)c2ccccc2)c1C (stereo not drawn) | -7.6% | -77.6* | -0.7% | -14.3% | -12.2% | ?
OC(CNCCc1ccccc1)COc1ccc(OCC(O)CNCCc2ccccc2)cc1 (stereo not drawn) | 3.16µM* | -76.9* | -25.1% | ? | ? | 1.0%
CN1C(=O)c2ccccc2Sc2ccc(NC(=O)NCc3cccc(Cl)c3)cc21 | ? | -32.5 | ? | · | -23.5%[46.1 µM] | ·
COc1cccc(C(=O)NCC2Cc3cccc(-c4cccnc4)c3O2)c1 (stereo not drawn) | · | · | 23.0% | · | · | ·
Cc1ccc2[nH]c3c(=O)n(CC(=O)N4CCCC(C)C4)ncc3c2c1 (stereo not drawn) | · | 17.6 | -20.9% | · | -0.9%[46.1 µM] | ·
CCOC(=O)N1CCN(c2ncnc3c2[nH]c2ccc(OC)cc23)CC1 | 10µM* | ? | ? | -29.3% | ? | 7.4%
CCOC(=O)N1CCC(NC(=O)C2CCN(Cc3nc(-c4ccc(CC)cc4)oc3C)CC2)CC1 | · | 33.3 | -16.9% | 6.2% | · | ·
Cc1ccc(C(=O)c2cn(Cc3ccccc3F)c3cc4c(cc3c2=O)OCO4)cc1 | -2.5%[46.1 µM] | -36.0 | -22.8% | · | 29.2%[46.1 µM] | ·
CC1=C(c2ccc(Cl)cc2)S(=O)(=O)N=C1N1CCN(c2cccc(C)c2)C(C)C1 (stereo not drawn) | -8.6%[46.1 µM] | -19.2 | ? | · | -28.2%[46.1 µM] | ·
O=S(=O)(Cc1ccc(Cl)cc1)Nc1ccc(Cl)cn1 | ? | -100.5* | 2.9% | 18.0% | 10.4% | -2.6%
Cn1c(=O)c2c(nc(N/N=C/c3cccs3)n2Cc2ccccc2)n(C)c1=O | -17.5% | ? | 25.1µM* | ? | ? | 34.2%
CC(Oc1ccc(Br)cc1)C(=O)Nc1nc(-c2ccccn2)cs1 (stereo not drawn) | ? | -87.5* | 39.8µM* | 11.2µM* | ? | -2.1%
COc1cc(OC)cc(C(=O)NC(C(=O)NCCN(C)C)C23CC4CC(CC(C4)C2)C3)c1 (stereo not drawn) | ? | 18.1 | 0.0% | 10µM* | -13.9% | -1.6%
Brc1ccc(CSc2ccc3nnc(-c4cccnc4)n3n2)cc1 | ? | 29.1 | 31.6µM* | ? | ? | -9.0%
CC(C)CC(COCc1cccc(Cl)c1)N1CCN(C(=O)c2ccc(C(F)(F)F)cc2)CCC1=O (stereo not drawn) | ? | 32.0 | ? | 5.3% | 10.3µM* | -17.2%
COc1ccc(NS(=O)(=O)c2cc(NC(=O)CCSc3ccccc3)ccc2OC)cc1 | ? | -39.1 | 23.7% | ? | ? | 11.2%
CCOC(=O)N1CCc2c(sc(NCc3cccs3)c2C(=O)Nc2cc(Cl)ccc2OC)C1 | · | 2.2 | 2.9% | · | -3.9%[46.1 µM] | ·
NNc1ccc(Cc2ccc(Cl)cc2Cl)nn1 | ? | -69.8* | -2.5% | ? | -29.0%[46.1 µM] | 2.4%
Cc1ccc(CNC(=O)CSc2ncc3c(n2)-c2cc(Cl)ccc2N(C)S3(=O)=O)cc1 | · | 22.6 | -19.0% | · | -5.9%[46.1 µM] | ·
C=CCC(C#N)(c1ccc(OC)c(OC)c1)c1cnccn1 (stereo not drawn) | · | -64.9* | -10.4% | -0.7% | · | 1.9%
O=C1CSc2ccc(S(=O)(=O)N3CCN(c4ccccc4)CC3)cc2N1 | · | -22.3 | -23.2% | 0.3% | · | 0.8%
Cc1ccc(S(=O)(=O)N(C)C[C@H]2Oc3ccc(NC(=O)Nc4c(C)noc4C)cc3CC(=O)N([C@@H](C)CO)C[C@@H]2C)cc1 | · | 3.7 | -1.5% | 5.3% | · | -6.3%
Cc1ccc(NC(=O)Cn2c(=O)n(Cc3ccccc3)c(=O)c3sc4ccccc4c32)cc1 | 2.3%[46.1 µM] | 54.5 | -8.8% | · | 13.8%[46.1 µM] | ·
CC(C)CNS(=O)(=O)c1ccc(S(=O)(=O)N2CCN(C3CCCC3)CC2)cc1 | -27.3%[46.1 µM] | -100.8* | -13.2% | -9.7% | -3.3% | 0.0%
